Bioassay records as filed in PubChem BioAssay.
TDP1 cell noCPT = qHTS for Inhibitors of human tyrosyl-DNA phosphodiesterase 1 (TDP1): qHTS in cells in absence of CPT; DT40 Tdp1-/- hTDP1 cells, no CPT, ATP luminescence, 48 h; Potency, µM (highest dose often 46.2 µM), for inactives: at the highest dose activity change, negative = growth inhibition, usual class: inhibitors; 420,000 tested, 15% active; AID 686978, 2013; also: potency is read from the fitted curve at half-maximal effect; % is scaled to controls: 0 for no effect and ±100 for the full control effect; nearly all actives have a fitted effect of over 55% in size
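Chicken DT40 Tdp1-/- cells complemented with human TDP1, screened without camptothecin (DMSO vehicle only), 400 cells/well. Compounds pin-transferred, cells incubated at 37 °C for at least 48 hr. Growth read as ATP-dependent luminescence (CellTiter-Glo, 30 min at RT).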
DT40 TDP1 CPT = qHTS for Inhibitors of human tyrosyl-DNA phosphodiesterase 1 (TDP1): qHTS in cells in presence of CPT; Potency, µM (titrated, usually from 46.2 µM), for the others: top-dose activity change, negative = growth inhibition, most hits filed as inhibitors; chicken DT40 Tdp1-/-;hTDP1 cells + 20 nM CPT, ATP luminescence, 48 h; 420,000 tested, 12% active; also: potency is read from the fitted curve at half-maximal effect; % is scaled to controls: 0 for no effect and ±100 for the full control effect; nearly all actives have a fitted effect of over 55% in size
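Chicken DT40 Tdp1-/- cells complemented with human TDP1, 400 cells/well, exposed to compounds plus 20 nM camptothecin for at least 48 h at 37 C; viability read as ATP content by CellTiter-Glo luminescence.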
BCR signal inh = qHTS Assay to Find Inhibitors of Chronic Active B-Cell Receptor Signaling; ABC-DLBCL IkBa-CBG/CBR reporter, luminescence ratio, 4 h; Potency, µM (doses to about 46.1 µM), for inactives: at the highest dose activity change, negative = inhibition, actives largely listed as inhibitors; 340,000 tested, 0.05% active; active = well fitted inhibition curve with a large enough effect in the signal ratio, with a control signal flat, not every such curve was filed as active; inconclusive = small, poorly fitted or top-dose-only effect, or effect the other way, or a change in a side signal; the % refers to the signal ratio;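 also: potency is read from the fitted curve at half-maximal effect; plate controls were basal doxycycline-induced cells for no effect and cells given 10 µM MG132 for full effect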
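Compounds up to 46 uM were incubated four hours with TMD8 cells whose green CBG68 luciferase is fused to IkappaBalpha; red CBR luminescence normalised the signal, and concentration-effect curves were fitted to fusion, red and ratio data.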
SW480 rereplic = A quantitative high throughput screen for small molecules that induce DNA re-replication in SW480 colon adenocarcinoma cells | SW480 DNA re-replication, Hoechst DNA content imaging, 48 h | Potency, µM (titrated, usually from 46.1 µM), without a hit: top-dose re-replication activation, usual class: activators | 340,000 tested, 1.8% active; also: potency is read from the fitted curve at half-maximal effect; % of control where 0% means no effect; nearly all actives have a fitted effect of over 55% in size
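Image-based DNA-content assay: after two days of treatment, nuclei were labelled with the DNA dye Hoechst and imaged, and hits were compounds raising the count of nuclei showing high fluorescence intensity.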
IL1B secr inh = qHTS for Inhibitors of Inflammasome Signaling: IL-1-beta AlphaLISA Primary Screen | THP-1 LPS/ATP IL-1B secretion, AlphaLISA, 16 h; active compounds read low | activity change, % at 57.5 µM | 360,000 tested, 4.7% active | AID 743279, 2014; in the data active = activity change below about -50%; inconclusive = mostly about -30% to -49%; also: % is scaled to controls: 0 for no effect and ±100 for the full control effect
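Secreted IL-1B measured by AlphaLISA bead assay after 16 h compound exposure of THP-1 cells; compounds (final up to 57.5 uM) added 1 h before LPS (250 ng/mL) and ATP (1.25 mM) stimulation; lower signal means less secretion.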
MCF10A rereplic = A quantitative high throughput screen for small molecules that induce DNA re-replication in MCF 10a normal breast cells; 350,000 tested, 2.9% active; MCF 10A DNA re-replication, Hoechst nuclear intensity, 48 h; AID 624296, 2012; Potency, µM (top dose mostly 46.1 µM), inactives show at the highest dose activity, positive = re-replication, actives largely listed as activators; also: potency is read from the fitted curve at half-maximal effect; % of control where 0% means no effect; nearly all actives have a fitted effect of over 50% in size
* = called active by the depositor; ? = inconclusive; nt = no result given; ! = not confirmed by another sample. Only some compounds are listed: those with a hit (about 19% of all), similar ones and a draw of the others. Unless noted, calls follow the shape of the dose curve; as a rule, active = well fitted curve in the direction sought with a large enough effect; inconclusive = small, poorly fitted or top-dose-only effect, or another doubt; inactive = no such curve, though single readings can be large; an effect the other way counts as inactive or inconclusive.

SMILES	TDP1 cell noCPT	DT40 TDP1 CPT	BCR signal inh	SW480 rereplic	IL1B secr inh	MCF10A rereplic
CCCCNc1c(-c2ccc(SC(C)CC)cc2)nc2ccccn12 (centres undefined)	16µM*	13µM*	0%	?	0	?
CSc1ccccc1NC(=O)CN(C)C(=O)c1ccc(NC(=O)c2cccs2)cc1	?	?	5%	-9%	-18	13%
COC(=O)COc1cc(OCC(=O)OC)c2c(C)c(Cl)c(=O)oc2c1	16%	10%	2%	1%	-83*	1%
COc1ccc(OC)c(CN2C(=O)CN(S(C)(=O)=O)CC2(C)C(=O)NC(C)C)c1 (centres undefined)	3%	-3%	nt	nt	28	nt
O=C(Nc1nnc(S(=O)(=O)N2CCCCC2)s1)c1cccc(Br)c1	15µM*	23µM*	23%	-16%	7	9%
COc1ccccc1NC(=O)C1=C(C)Nc2nc(SCc3ccccc3)nn2C1c1cccc(O)c1 (centres undefined)	23µM*	?	nt	nt	nt	nt
COc1cccc(C(=O)N2CCC(N3CC(C)OC(C)C3)CC2)c1 (centres undefined)	3%	9%	-1%	-1%	0	5%
O=C1Nc2ccc(F)cc2C12Nc1ccccc1-c1nnc(SCc3ccccc3F)nc1O2 (centres undefined)	?	?	?	15%	22	-1%
S=c1[nH]c2ccccc2n1CCc1ccncc1	?	-18%	nt	-1%	-61*	4%
Cc1cc(C)cc(NC(=O)CCC(=O)Nc2nnc(C(C)C)s2)c1	6%	-3%	?	-19%	5	9%
Cc1ccc(Cn2c(=N)c(C#N)cc3c(=O)n4cccc(C)c4nc32)cc1	nt	nt	6%	nt	nt	nt
Cc1nc(CN(C)C(=O)c2cc(COc3c(F)cccc3F)on2)cs1	?	-20%	?	-5%	-7	-6%
CC1(C(=O)NS(=O)(=O)c2ccc(C#N)cc2)CCN1C(=O)C1(c2ccccc2)CCCC1 (centres undefined)	13µM*	12µM*	nt	nt	8	nt
O=C1C(NS(=O)(=O)c2cccs2)=C(N2CCN(c3cccc(Cl)c3)CC2)C(=O)c2ccccc21	23µM*	21µM*	?	0%	-13	?
CCC(C(=O)NCCCN1CC(C)CC(C)C1)n1nc(C)c2sc3ccccc3c2c1=O (centres undefined)	?	?	-14%	11%	?	5%
Cn1c(=O)c2c(-c3ccccc3)n(-c3ccccc3N)cc2n(C)c1=O	?	?	nt	nt	31	nt
CCOC(=O)c1ncccc1NC(=O)CC(=O)Nc1cccnc1C(=O)OCC	-28%	-18%	nt	?	?	0%
O=C(NCCNc1ccc(Cl)cc1[N+](=O)[O-])c1cccnc1	?	-16%	3%	?	0	-13%
COc1ccc(NC(=O)N(C)[C@H]2C[C@H]3c4[nH]c5ccc(-c6ccc(OC)cc6)cc5c4CCN3C(=O)[C@H]2[C@H](C)O)cc1	13µM*	18µM*	nt	nt	0	nt
CCSc1nc(-c2ccccc2)nc(C(Cl)Cl)n1	8.2µM*	1.8µM*	?	23%	-24	12µM*
CN(C)C(=O)NC(NC(=S)Nc1ccccc1)C(Cl)(Cl)Cl (centres undefined)	-29%	?	-5%	-20%	-12	-2%
Cc1ccc(-c2csc(=Nc3cccnc3)n2CCCN2CCCC2=O)cc1C	18µM*	?	?	10%	-51*	25%
COc1cccc(C(=O)N/N=C/c2ccc(OC)c(COc3ccccc3C(N)=O)c2)c1	-10%	-14%	?	16µM*	0	?
O=C(c1cc(COc2cccc3cnccc23)on1)N1CCC(c2ccccc2Cl)C1 (centres undefined)	18µM*	23µM*	?	-17%	-1	-7%
OCCN1CCN(CC(O)COC(c2ccc(F)cc2)c2ccc(F)cc2)CC1 (centres undefined)	-21%	3%	-1%	16%	-79*	23µM*
SMILES	TDP1 cell noCPT	DT40 TDP1 CPT	BCR signal inh	SW480 rereplic	IL1B secr inh	MCF10A rereplic
CCCSc1nsc(NC(=O)CC)n1	?	-13%	15%	10%	-17	-1%
Cc1cccc(Cn2nnc3c(=O)[nH]c(C4CCCN(C(=O)c5ccc(C(C)(C)C)cc5)C4)nc32)c1 (centres undefined)	21µM*	?	nt	nt	nt	nt
Cc1ccc(S(=O)(=O)N2CCSC2C(=O)O)cc1 (centres undefined)	2%	3%	-16%	5%	-16	-2%
C[C@H](NC(=O)C[C@@H]1C=C[C@@H](NC(=O)CN2CCOCC2)[C@@H](CO)O1)c1ccccc1	1%	-5%	nt	nt	3	nt
CCN(C(=S)NC(=O)c1ccccc1Br)C1CCCCC1	?	16µM*	1%	0.52µM*	0	3%
CC(C)c1c(C(=O)N/N=C/c2ccsc2)nnn1-c1nonc1N	-14%	-8%	?	-2%	4	2%
Cc1cc(C)c2c(CC(=O)Nc3ccc(S(=O)(=O)N4CCCC(C)C4)cc3)coc2c1 (centres undefined)	23µM*	?	nt	nt	nt	nt
CCOc1cc(/C=C(\C#N)C(=O)Nc2cccc(C(=O)O)c2)ccc1OCc1ccc(Br)cc1	29µM*	?	?	23%	-3	8%
NC1=NC(S)C2N=CN=C2N1 (centres undefined)	nt	nt	nt	18%	nt	?
COc1cccc(NC(=O)c2nn(-c3ccc(C)cc3)c(=O)n(C)c2=O)c1	15µM*	?	nt	nt	nt	nt
O=C(CNC(=O)c1ccc(F)cc1)N/N=C/c1cccnc1	-8%	1%	4%	-11%	25	13%
C(=N\Nc1nc(Nc2ccccc2)nc(N2CCOCC2)n1)/c1c[nH]c2ccccc12	8.2µM*	12µM*	?	0.82µM*	-81*	16µM*
COc1ccccc1Nc1ncc(C(=O)Nc2ccc(OC)c(OC)c2)c2ccccc12	16µM*!	18µM*	?	-59%	-7	2%
COCc1cccc(-c2csc(C(C)(O)c3cccc(F)c3)n2)c1 (centres undefined)	?	?	nt	nt	15	nt
CCN(C(=O)Cn1nc2c3cc(F)ccc3n(Cc3cccc(C)c3)cc-2c1=O)c1cccc(C)c1	-1%	-5%	nt	nt	nt	nt
COc1ccc(CN2CCC[C@]3(N[C@H](c4ccc(OC)cc4)[C@@H]4C(=O)N(C)C(=O)[C@@H]43)C2=O)cc1	4%	7%	nt	nt	9	nt
CCC(C)(C)C1CCc2[nH]nc(C(=O)NCCCNC(=O)OC(C)(C)C)c2C1 (centres undefined)	18µM*	?	2%	6%	48	25%
COCCCNC(=O)C[C@H]1C[C@H](C(=O)N(C(C)C)C(C)C)[C@@]2(C)c3[nH]c4cc(-c5ccco5)ccc4c3CCN2C1=O	23µM*	16µM*	-1%	?	?	30%
CC(C)NC(=S)n1cc(C(=O)c2cc(Cl)cc(Cl)c2O)cn1	-6%	-1%	-19%	1%	39	14%
